Inconclusive results are not listed. Calls of active or inactive are those of the source. Unless noted, calls come from the whole dose curve; as a rule, active = well fitted curve in the direction sought with a large enough effect; inconclusive = small, poorly fitted or top-dose-only effect, or another doubt; inactive = no such curve, though single readings can be large; an effect the other way counts as inactive or inconclusive.
Legend:
[1] = P-glycoprotein substrates identified in KB-8-5-11 adenocarcinoma cell line, qHTS therapeutic library screen (AID 1346987); note: nearly all actives have a fitted effect of over 65% in size; note: potency is the fitted concentration of half-maximal effect
Outline: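 Steps: plate 500 KB-8-5-11 cells/well in DMEM + 10% FCS (colchicine removed); pin compounds in dose-response; incubate 72 h, 37 degree C, 5% CO2; add CellTiter-Glo, 5 min; read luminescence.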

[2] = tested on: Zika virus NS2B-NS3 protease (unlinked complex); experiment: Primary screen GU Rhodamine qHTS for Zika virus inhibitors: Unlinked NS2B-NS3 protease assay (AID 1347159); note: % is set by controls: 0 for no effect and ±100 for the full control effect; nearly all actives have a fitted effect of over 60% in size
Outline: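 Percent inhibition derives from the 15-min fluorescence change (ex 480, em 540 nm), normalized to no-enzyme and no-inhibitor wells. Reactions contained 25 nM NS2B-NS3 complex and 1.5 microM substrate in 10 mM Tris-HCl pH 8.0.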

[3] = Primary qHTS for inhibitors of nuclear receptor binding SET domain protein 2 (NSD2) in an isogenic RCH-ACV NSD2 p.E1099K mutant (9B) (AID 1645876); note: nearly all actives have a fitted effect of over 70% in size; note: potency is the fitted concentration of half-maximal effect
[4] = Primary qHTS for inhibitors of nuclear receptor binding SET domain protein 2 (NSD2) in an RCH-ACV wild type WT cells (2C) (AID 1645877); note: nearly all actives have a fitted effect of over 70% in size; note: potency is the fitted concentration of half-maximal effect
[5] = tested on: HEK293; experiment: Cytotoxic Profiling of Annotated Libraries Using Quantitative High-Throughput Screening (AID 1296008); conditions: Five cell lines viability, CellTiter-Glo ATP luminescence, 48-72 h; max response: stronger effect = lower value; note: nearly all actives have a fitted effect of over 60% in size; note: potency is the fitted concentration of half-maximal effect; for max response: % is set by controls: 0 for no effect and ±100 for the full control effect
Outline: (§1)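 Cytotoxicity was measured as CellTiter-Glo ATP luminescence, read after 10 min at room temperature. Compound treatment of the cells lasted 48 or 72 hr at 37 degrees Celsius in a qHTS format.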

[6] = tested on: KB-3-1; experiment: as above; conditions: Five cell lines viability, CellTiter-Glo ATP luminescence, 48-72 h; max response: stronger effect = lower value
Outline: as §1

[7] = tested on: HeLa; experiment: Primary qHTS to identify gynecologic anti-cancer compounds using libraries of approved drugs and bioactive compounds (AID 1345084); conditions: Gynecologic cancer cell panel viability, ATPlite luminescence, 48 h; series mostly up to 57.5 µM; note: nearly all actives have a fitted effect of over 55% in size; note: potency is the fitted concentration of half-maximal effect
Outline: (§2)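 Five-concentration response, 48 h; readout is ATP-driven luciferase luminescence.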

[8] = tested on: SKOV3; experiment: as above; conditions: Gynecologic cancer cell panel viability, ATPlite luminescence, 48 h; series mostly up to 57.5 µM
Outline: as §2

[9] = target: Cytochrome P450 2D6 (Homo sapiens) (UniProt P10635); experiment: Cytochrome P450 family 2 subfamily D member 6 (CYP2D6) small molecule antagonists: luciferase biochemical (cell-free) qHTS assay (AID 1645840; active = well fitted curve in the direction sought with a large enough effect in the repeat runs; an effect the other way counts as inactive or inconclusive; note: nearly all actives have a fitted effect of over 55% in size; note: potency is the fitted concentration of half-maximal effect)
Sequence of Cytochrome P450 2D6 (Homo sapiens) (P10635 whole entry, looked up): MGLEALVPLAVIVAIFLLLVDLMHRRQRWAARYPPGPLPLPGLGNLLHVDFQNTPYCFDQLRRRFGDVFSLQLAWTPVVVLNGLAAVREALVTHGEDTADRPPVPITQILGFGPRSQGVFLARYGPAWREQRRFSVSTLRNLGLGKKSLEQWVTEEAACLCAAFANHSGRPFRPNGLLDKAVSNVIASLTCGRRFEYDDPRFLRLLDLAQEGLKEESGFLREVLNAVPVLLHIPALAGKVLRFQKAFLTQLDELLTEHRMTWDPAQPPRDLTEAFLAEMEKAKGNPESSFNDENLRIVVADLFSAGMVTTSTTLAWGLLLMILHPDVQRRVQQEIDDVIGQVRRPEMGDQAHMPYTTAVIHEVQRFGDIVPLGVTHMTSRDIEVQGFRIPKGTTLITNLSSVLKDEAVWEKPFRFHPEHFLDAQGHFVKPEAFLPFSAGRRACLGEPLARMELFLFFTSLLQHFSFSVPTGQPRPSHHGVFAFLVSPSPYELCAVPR
Outline: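 P450-Glo luminescent screen: recombinant CYP2D6 enzyme–proluciferin substrate mix preincubated with compound 10 min at room temperature, then NADPH regeneration added for 1 h at room temperature. Detection reagent added for 20 min; luciferin light read as relative luminescence units.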

[10] = target: Catechol O-methyltransferase (Homo sapiens) (UniProt P21964); experiment: Confirmatory Screen for Target Class Profiling of Small Molecule Inhibitors of Methyltransferases (AID 1745852; calls by dose curve; for activity change, negative = inhibition: % is set by controls: 0 for no effect and ±100 for the full control effect); conditions: MTase-Glo luminescence, SAH detection, recombinant enzyme; measured here: COMT max response; stronger effect = lower value
Sequence of Catechol O-methyltransferase (Homo sapiens) (P21964 whole entry, looked up): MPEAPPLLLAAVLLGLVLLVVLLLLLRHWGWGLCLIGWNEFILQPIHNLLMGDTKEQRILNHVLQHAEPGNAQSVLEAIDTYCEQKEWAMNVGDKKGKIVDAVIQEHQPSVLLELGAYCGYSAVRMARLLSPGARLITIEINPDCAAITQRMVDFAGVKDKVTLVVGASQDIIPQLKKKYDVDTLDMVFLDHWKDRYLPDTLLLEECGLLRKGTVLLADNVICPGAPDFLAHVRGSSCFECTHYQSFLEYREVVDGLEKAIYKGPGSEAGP

[11] = target: Guanidinoacetate N-methyltransferase (Homo sapiens) (UniProt Q14353); experiment: as above; conditions: activity change, negative = inhibition: at 57.3 µM (top of the series) unless noted
[12] = target: Nicotinamide N-methyltransferase (Homo sapiens) (UniProt P40261); experiment: as above; conditions: MTase-Glo luminescence, SAH detection, recombinant enzyme; measured here: NNMT max response; stronger effect = lower value
Sequence of Nicotinamide N-methyltransferase (Homo sapiens) (P40261 whole entry, looked up): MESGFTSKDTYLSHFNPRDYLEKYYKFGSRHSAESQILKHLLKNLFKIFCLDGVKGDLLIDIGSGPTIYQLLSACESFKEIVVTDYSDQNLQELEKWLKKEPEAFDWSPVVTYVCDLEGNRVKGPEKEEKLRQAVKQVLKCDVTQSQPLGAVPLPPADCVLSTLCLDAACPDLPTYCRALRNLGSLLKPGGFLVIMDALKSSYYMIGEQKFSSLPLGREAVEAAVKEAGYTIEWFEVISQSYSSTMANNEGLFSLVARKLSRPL

[13] = target: Phenylethanolamine N-methyltransferase (Homo sapiens) (UniProt P11086); experiment: as above; conditions: MTase-Glo luminescence, SAH detection, recombinant enzyme; measured here: PNMT max response; stronger effect = lower value
Sequence of Phenylethanolamine N-methyltransferase (Homo sapiens) (P11086 whole entry, looked up): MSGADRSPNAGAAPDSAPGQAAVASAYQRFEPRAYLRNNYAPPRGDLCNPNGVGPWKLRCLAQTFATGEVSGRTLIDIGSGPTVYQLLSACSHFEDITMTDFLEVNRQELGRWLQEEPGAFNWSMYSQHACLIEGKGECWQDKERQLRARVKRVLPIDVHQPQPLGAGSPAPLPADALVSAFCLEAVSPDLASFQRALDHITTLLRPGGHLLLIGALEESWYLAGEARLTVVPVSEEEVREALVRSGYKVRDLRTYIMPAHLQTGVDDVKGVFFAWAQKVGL

[14] = target: Cytochrome P450 2C9 (Homo sapiens) (UniProt P11712); experiment: Cytochrome P450 family 2 subfamily C member 9 (CYP2C9) small molecule antagonists: luciferase biochemical (cell-free) qHTS assay (AID 1645842; active = well fitted curve in the direction sought with a large enough effect in the repeat runs; an effect the other way counts as inactive or inconclusive; note: nearly all actives have a fitted effect of over 55% in size; note: potency is the fitted concentration of half-maximal effect; for activity change, negative = inhibition: % is set by controls: 0 for no effect and ±100 for the full control effect)
Sequence of Cytochrome P450 2C9 (Homo sapiens) (P11712 whole entry, looked up): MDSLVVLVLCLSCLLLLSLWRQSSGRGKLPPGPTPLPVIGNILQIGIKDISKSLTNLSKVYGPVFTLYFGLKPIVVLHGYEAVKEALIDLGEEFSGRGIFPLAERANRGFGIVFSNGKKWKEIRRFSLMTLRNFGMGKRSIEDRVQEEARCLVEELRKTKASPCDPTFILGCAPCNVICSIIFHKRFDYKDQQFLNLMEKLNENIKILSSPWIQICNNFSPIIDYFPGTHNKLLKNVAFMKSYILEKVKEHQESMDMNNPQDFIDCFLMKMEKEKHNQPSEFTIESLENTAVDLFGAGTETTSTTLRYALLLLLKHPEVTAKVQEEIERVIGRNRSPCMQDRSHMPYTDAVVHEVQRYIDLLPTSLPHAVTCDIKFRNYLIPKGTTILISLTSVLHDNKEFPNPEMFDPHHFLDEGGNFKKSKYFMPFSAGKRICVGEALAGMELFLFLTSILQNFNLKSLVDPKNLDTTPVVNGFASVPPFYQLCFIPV
Outline: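 Luminescence, after 20 min with luciferin detection reagent, reflected CYP2C9 turnover during a 1 h NADPH-driven reaction at 37C. Enzyme-substrate mix contained 0.4% bovine serum albumin and was preincubated with compound 10 min at room temperature.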

[15] = tested on: HaCat; experiment: Cytotoxic Profiling of Annotated Libraries Using Quantitative High-Throughput Screening (AID 1296008); conditions: Five cell lines viability, CellTiter-Glo ATP luminescence, 48-72 h; max response: stronger effect = lower value; note: nearly all actives have a fitted effect of over 60% in size; note: potency is the fitted concentration of half-maximal effect; for max response: % is set by controls: 0 for no effect and ±100 for the full control effect
Outline: as §1

[16] = tested on: CRL-7250; experiment: qHTS assay to identify novel small-molecules to repurpose for Merkel cell carcinoma treatment (AID 1296009); conditions: MCC and control cell lines, CellTiter-Glo viability, 72 h; series mostly up to 92 µM; note: nearly all actives have a fitted effect of over 60% in size
Outline: (§3)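 72 hr, 37 degree celsius; NPC 8-pt / MIPE 11-pt dose response; compound pinned in DMSO; CellTiter-Glo, 10 min RT, luminescence; normalized to no-cell and DMSO controls.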

[17] = tested on: HACAT; experiment: as above; conditions: MCC and control cell lines, CellTiter-Glo viability, 72 h; at 44.8 µM (top of the series) unless noted
Outline: as §3

[18] = Confirmatory qHTS for VERO E6 Cytotoxicity Assay: Counterscreen for SARS-CoV-2 CPE Assay (AID 1508605; calls by dose curve)
[19] = tested on: NIH3T3; experiment: qHTS assay to identify novel small-molecules to repurpose for Merkel cell carcinoma treatment (AID 1296009); conditions: MCC and control cell lines, CellTiter-Glo viability, 72 h; at 44.8 µM (top of the series) unless noted; note: nearly all actives have a fitted effect of over 60% in size
Outline: as §3

COC(=O)C12C(=O)C(C)(O)C(=O)C1(C)C(C)=CC1C34CCC(OC3=O)C(C)(C)C4CCC12C (stereo unspecified)
inactive: Potency [1] | Potency [2] | Potency [3] | Potency [4] | max response [5] -13.4% | max response [6] -12.2% | Potency [7] | Potency [8]

C=C1C2(C)CC3C(C)(O)C4=CC(=O)OC(C)(C)C4=CCC3(C)C13C(=O)OC(C)C3(O)C2=O (stereo unspecified)
inactive: Potency [1] | Potency [2] | max response [5] -2.5% | Potency [8]

C=C1C(=O)CC2OC2(C)CC2OC(=O)C(=C)C2C(O)C1OC(=O)/C(C)=C\C (stereo unspecified)
active: Potency [3] 2.26 µM | Potency [4] 2.01 µM | Potency [5] 4.53 µM
inactive: Potency [7] | Potency [8]

Fc1cc(F)c2c(c1)C1C=CCC1C(c1cccnc1)N2 (stereo unspecified)
active: Potency [1] 4.61 µM | Potency [9] 23.9 µM | Potency [3] 8.17 µM | Potency [4] 16.3 µM | Potency [5] 23.1 µM | Potency [7] 10 µM | Potency [8] 11.2 µM
-0.484%: activity [10]
-0.468%: activity [13]
inactive: Potency [2]
-6.05%: activity [12]
0.0443%: activity change, negative = inhibition [11]

CN(Cc1cccc(-c2ccncc2)c1)C(=O)Oc1ccc(-c2ccc(C(N)=O)cc2)cc1
inactive: Potency [1] | Potency [2] | Potency [14] | outcome [15] | max response [6] 1.21% | Potency [16] | outcome [17] | Potency [7] | Potency [8]

COc1ccc2c(c1)c(CCN(C)C)cn2S(=O)(=O)c1ccccc1
inactive: Potency [1] | Potency [2] | Potency [18] | outcome [15] | max response [6] -1.74% | outcome [17] | outcome [19] | Potency [7] | Potency [8]
active: Potency [9] 1.51 µM | Potency [14] 15.1 µM

CN1Cc2c(ccc3c2OCO3)[C@@H]2[C@H]1c1cc3c(cc1C[C@@H]2O)OCO3
active: Potency [1] 1.61 µM | Potency [3] 2.84 µM | Potency [4] 2.26 µM | Potency [5] 3.6 µM | Potency [6] 2.86 µM | Potency [7] 3.16 µM
inactive: Potency [2]

C=C(C)C(=O)O[C@H]1[C@@H]2[C@H](C)C(=O)O[C@@H]2C[C@@H](C)[C@@H]2C=CC(=O)[C@]21C
inactive: Potency [2] | Potency [7]
active: Potency [1] 3.6 µM | Potency [3] 2.01 µM | Potency [4] 1.79 µM | Potency [5] 3.6 µM

CCCCCn1cc(C(=O)Oc2cccc3cccnc23)c2ccccc21
inactive: Potency [9] | max response [15] 2.86% | max response [6] -8.4% | Potency [16] | Potency [8]

COC1CC(O[C@H]2CC[C@@]3(C)C(CCC4C3CC[C@]3(C)C(C5=CC(=O)OC5)CCC43O)C2)OC(C)C1OC1OC(COC2OC(CO)C(O)C(O)C2O)C(O)C(O)C1O (stereo partly specified)
active: Potency [1] 1.74 µM | Potency [3] 0.975 µM | Potency [4] 1.73 µM | Potency [5] 1.74 µM | Potency [6] 2.76 µM | Potency [7] 2.82 µM | Potency [8] 3.16 µM

CN1C(=O)[C@@H](Cc2c[nH]c3ccccc23)N=C(c2ccccc2F)c2ccccc21
inactive: Potency [2] | max response [15] -23.4% | max response [6] -7.12% | Potency [16] | Potency [7] | Potency [8]
active: Potency [9] 9.52 µM

C[C@@H]1O[C@@H](OC2CCC3(C=O)C(CCC4C3CCC3(C)C(C5=CC(=O)OC5)C(O)CC43O)C2)[C@H](O)[C@H](O)[C@H]1O[C@@H]1O[C@H](CO)[C@@H](O)[C@H](O)[C@H]1O (stereo partly specified)
active: Potency [1] 6.11 µM | Potency [3] 2.42 µM | Potency [4] 4.83 µM | Potency [5] 3.85 µM | Potency [8] 11.2 µM

CC(C)[C@H](NC(=O)c1nn(Cc2ccc(F)cc2)c2ccccc12)C(N)=O
active: Potency [9] 16.9 µM | Potency [14] 6.74 µM
inactive: Potency [2] | Potency [3] | Potency [4] | max response [5] -11.8% | max response [6] 0.24% | Potency [7] | Potency [8]

COc1cc(O)c2c(c1)CCC[C@@H](O)[C@H](O)C(=O)/C=C\C[C@H](C)OC2=O
active: Potency [1] 14.3 µM | Potency [3] 8.01 µM | Potency [4] 4.5 µM | Potency [5] 6.4 µM
inactive: Potency [7]

CCOc1ccc(Oc2ccc(OCc3cc(F)ccc3F)cc2)c(N)c1
inactive: Potency [1] | Potency [2] | max response [15] -5.94% | max response [6] -0.382% | Potency [16] | Potency [7] | Potency [8]

CN1CCCCC1Cn1cc(C(=O)c2cc([N+](=O)[O-])ccc2I)c2ccccc21 (stereo unspecified)
inactive: Potency [1] | Potency [2] | Potency [18] | Potency [3] | Potency [4] | outcome [15] | max response [6] 6.42% | outcome [17] | outcome [19] | Potency [7] | Potency [8]

CC(=O)OC[C@]12[C@H](OC(C)=O)C(=O)[C@@H]3[C@@H](O)[C@@]14O[C@@]3(C)COC(=O)c1cccnc1[C@@H](C)[C@H](C)C(=O)O[C@@H]([C@H](OC(C)=O)[C@@H]2OC(C)=O)[C@]4(C)O
inactive: Potency [1] | Potency [2] | outcome [15] | max response [6] 7.87% | Potency [16] | outcome [17] inactive [at 17.4 µM] | Potency [7] | Potency [8]

C#C[C@]1(O)CC[C@H]2[C@@H]3CC[C@H]4Cc5nc6nc7ccccc7n6cc5C[C@]4(C)[C@H]3CC[C@@]21C
-31.4%: activity [13]
-2.81%: activity change, negative = inhibition [11]
inactive: Potency [2] | Potency [7]
-13.5%: activity [10]
-21%: activity [12]
active: Potency [1] 20.6 µM | Potency [3] 12.9 µM | Potency [4] 11.5 µM | Potency [5] 14.6 µM
